Among the data in PubChem BioAssay AID1259374 (The Scripps Research Institute Molecular Screening Center, 2018) are inhibition values, retold here.

Molecules are shown by their SMILES. Where “and” joins values, the source holds several entries; their conditions need not be identical. Equal values may be shown once. Hit rate of the full screen: of about 650,000 compounds, about 5,900 (0.91%) were called active. This is one part of a sample in which actives are shown more often than they occur. A number with no mark means an inactive call. Cut-off read from the data, not from the text of the source: active = inhibition above about 50%; inactive = the rest.

Microphthalmia-associated transcription factor (Homo sapiens), sequence (O75030 whole entry, looked up): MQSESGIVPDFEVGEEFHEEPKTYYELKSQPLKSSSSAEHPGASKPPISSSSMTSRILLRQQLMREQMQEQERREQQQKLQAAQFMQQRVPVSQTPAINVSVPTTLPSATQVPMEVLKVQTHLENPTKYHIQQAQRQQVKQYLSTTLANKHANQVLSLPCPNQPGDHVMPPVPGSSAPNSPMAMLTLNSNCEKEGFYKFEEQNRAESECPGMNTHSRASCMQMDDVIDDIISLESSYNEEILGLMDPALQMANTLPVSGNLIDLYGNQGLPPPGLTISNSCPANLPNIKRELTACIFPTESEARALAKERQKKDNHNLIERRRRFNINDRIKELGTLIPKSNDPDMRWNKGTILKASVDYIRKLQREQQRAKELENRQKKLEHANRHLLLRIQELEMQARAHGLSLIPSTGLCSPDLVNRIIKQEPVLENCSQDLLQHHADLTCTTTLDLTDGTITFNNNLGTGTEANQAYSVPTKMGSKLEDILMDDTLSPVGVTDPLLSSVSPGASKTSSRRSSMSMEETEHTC

This test addresses Microphthalmia-associated transcription factor (Homo sapiens) (UniProt O75030). Description: MITF inhibitors, primary screen, biochemical, AlphaScreen, human (AID 1259374).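 Note: 0% = vehicle wells with protein.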 The note with it: AlphaScreen MITF homodimerization, bead proximity signal; at 2.6 µM; hits give high values.
For the molecule `Cc1ccccc1CN1CCC(N2CCCCC2)CC1`, the inhibition is 32.6%.

Take `O=C(Cc1csc(Nc2ccc(Cl)cn2)n1)NCc1ccccc1Cl`: the inhibition is 13.2%.

`COc1cc(CN2CCN(Cc3ccco3)CC2)c([N+](=O)[O-])cc1OC`: the inhibition was 84.4% (active).

With `COc1cc(C=O)ccc1OCCCN1CCCCC1`, the inhibition is 34.3%.

For the molecule `C[C@H](O)[C@H]1NC(=O)[C@H]2CN(C(=O)c3ccccc3)CCN2C1=O`, the inhibition was -12.5%.

Turning to `COCCn1c(=S)[nH]c2cc(C(=O)NCCC3=CCCCC3)ccc2c1=O`, the inhibition is 0.32%.

Regarding `COC(=O)C1=C(O)/C(=C\c2cccc(O)c2)N=C1C`, the inhibition is 58% (active).

`CCOc1cc(CN2CCN(Cc3cc(OC)cc(OC)c3)C(CCO)C2)ccc1OC` (stereo not given): the inhibition was 0.98%.

Take `COc1cc(N2CCOCC2)ccc1Nc1cc(Nc2ccccc2-n2cccn2)c(C(F)(F)F)cn1`: the inhibition is 57.2% (active).

For `CCOC(=O)C1CCCN(Cc2ccc(F)cc2)C1` (stereo not given), the inhibition was 12.6%.

`O=[N+]([O-])c1ccccc1CN1CCN(Cc2ccccc2C(F)(F)F)CC1`: the inhibition is 67.3% (active).

As for `CC(C)N1CCN(C(=O)CC2(c3ccccc3)CC(=O)N(CCc3ccccn3)C2=O)CC1` (stereo not given), the inhibition is 18.7%.

As for `OCCC1CN(Cc2cccc(F)c2)CCN1C1CCCC1` (stereo not given), the inhibition is 14.7%.

On to `CCc1nc2sc(C(c3ccc(F)cc3)N3CCCC3)c(O)n2n1` (stereo not given), for which the inhibition was -1.32%.

Consider `Cc1ccc(NC(=O)CN2CCN(c3ccccn3)CC2)cc1F`, for which the inhibition is 8.15%.

Turning to `c1ccc(CSc2nc(C3CC3)nc3ccccc23)nc1`, the inhibition was -3.42%.

On to `CCN1CCN(Cc2c(O)ccc3cc(-c4ccccc4)c(=O)oc23)CC1`, for which the inhibition is 2.19%.

With `Cc1ccc(C(C)(C)C)c(OCCCNCCO)c1`, the inhibition is 18.8%.

Take `CC(C)NC(=O)/C=C/c1cccc([N+](=O)[O-])c1`: the inhibition is -4.32%.

In the case of `O=C1C2C3CC(C(Br)C3Br)C2C(=O)N1C1CCCCC1` (stereo not given), the inhibition is -2.53%.

For the molecule `CSc1ccc(CCNC(=O)c2cc3ccccn3n2)cc1`, the inhibition was -9.21%.

With `Oc1c(CN2CCOCC2)ccc(CN2CCOCC2)c1O`, the inhibition was 52% (active).

On to `C=CCNC(=O)C(=O)Nc1ccccc1CC`, for which the inhibition is 19.9%.

As for `CC(=O)Oc1ccccc1C(=O)Nc1ccc(Cl)c(Cl)c1`, the inhibition was 0.46%.

Regarding `CCN(CC)CCN1CCN(c2ncc(-c3ccccc3)n3ccnc23)CC1`, the inhibition is 8.61%.

With `CCOc1cccc(/C=N/NC(=O)COc2cccc(C)c2C)c1O`, the inhibition was 2.99%.

Turning to `CC[C@@H]1NC(=O)[C@H]2CN(C(=O)c3cccs3)CCN2C1=O`, the inhibition is 14.5%.

`O=C(OCCN1CCOCC1)C1(c2ccccc2)CCCCC1`: the inhibition was 3.29% and -3.71%.

On to `O=C(Cc1cccc2ccccc12)Nc1nnc(-c2ccco2)o1`, for which the inhibition is 6.58%.

Take `Cc1nc2c(c(=O)[nH]1)C(c1ccc(Cl)c(Cl)c1)C(C#N)=C(N)O2` (stereo not given): the inhibition was 3.39%.

Regarding `CN1CCN(c2ncnc3c2cnn3-c2ccc(Cl)c(Cl)c2)CC1`, the inhibition is 10.1%.

Turning to `CCNc1cc(Nc2ccccc2)c2c3c(onc13)-c1ccccc1C2=O`, the inhibition is 15.1%.

Consider `Oc1c(CN2CCCC2)cc(COCc2ccccc2)c2cccnc12`, for which the inhibition was 74.4% (active).

`CCOC(=O)C(NC(=O)c1ccc(N2CC3CC(C2)c2cccc(=O)n2C3)c(NC(=O)c2cc(OC)cc(OC)c2)c1)C(=O)OCC` (stereo not given): the inhibition is -6.03%.

Regarding `COc1cc(OC)c(OC)cc1CN1CCN(Cc2ccc(F)cc2)CC1`, the inhibition was 64% (active).

On to `CCOC(=O)c1sc2nc(SCC(=O)N3CCCC3)n(Cc3ccc(C)cc3)c(=O)c2c1C`, for which the inhibition is -3.14%.

Consider `O=C(Cc1ccc(F)cc1)Nc1cnn(-c2cccc(C(=O)Nc3ccc(N4CCOCC4)cc3)c2)c1`, for which the inhibition was -19.1%.

On to `CCOC(=O)CSC1=Nc2ccccc2C2=NC(C(C)C)C(=O)N12` (stereo not given), for which the inhibition is 1.69%.

Turning to `Cc1cc([N+](=O)[O-])cc2c1NC(C(=O)O)C1CC=CC21` (stereo not given), the inhibition is 24.6%.

As to `COc1cccc(CN2CCN(CCCc3ccccc3)CC2CCO)c1` (stereo not given), the inhibition is 69% (active).

With `N#C/C(=C/c1ccc(-c2ccc(F)cc2)o1)C(=O)N1CCCCC1`, the inhibition is -2.65%.

Consider `Clc1ccc(-c2cc(NCCCn3ccnc3)ncn2)cc1`, for which the inhibition was 14.7%.

With `O=C(Nc1cncc(-c2ccncc2)c1)C1COc2ccccc2O1` (stereo not given), the inhibition was 17.1%.

For `CC(=O)Nc1ccc(Oc2cc(NC(=O)c3cccc(F)c3)cc([N+](=O)[O-])c2)cc1`, the inhibition is 9%.

Turning to `CN(C)CCN(C)Cc1c(F)cccc1Cl`, the inhibition was 49.6%.

For the molecule `Cc1ccc2oc(-c3ccc(C)c(NC(=O)c4ccc(Cl)c([N+](=O)[O-])c4)c3)nc2c1`, the inhibition is 14.9%.

In the case of `COc1ccccc1N1C(=O)NC(=O)/C(=C/c2cc(OC)c(O)c([N+](=O)[O-])c2)C1=O`, the inhibition is -6.01%.

Regarding `CCN(CC)C(=O)C1CCCN(Cc2ccccc2OC)C1` (stereo not given), the inhibition was 16.3%.

Take `COc1cccc(OC)c1C(=O)N1CCN(Cc2cccnc2)CC1`: the inhibition is 79.5% (active).

As to `COc1ccc(-c2nc(C(=O)NC3CCN(Cc4ccccc4)CC3)cs2)cc1`, the inhibition is 9.55%.

Consider `CCCn1c(SCC(=O)Nc2ccc(C(C)=O)cc2)n[nH]c1=O`, for which the inhibition was -6.45%.

Regarding `C=CCOc1ccc(/C=C2\SC(=S)NC2=O)cc1`, the inhibition is 12.6%.

In the case of `S=c1[nH]nc(COc2cccc(Br)c2)n1-c1ccccc1`, the inhibition is 4.84%.

Consider `Cc1nnc(N2CCC(Cc3ccccc3)CC2)c2ccccc12`, for which the inhibition was 66.8% (active).

As for `COc1cc(CN2CCN(C(=O)c3cc(OC)c(OC)c(OC)c3)CC2)cc(OC)c1O`, the inhibition is -11%.

Consider `COCCCN1C(=O)c2cccc3cccc(c23)C1=O`, for which the inhibition is 1.36%.

Consider `Cc1ccc(/C=C2\N=C(c3cccc(I)c3)OC2=O)cc1`, for which the inhibition was 12.7%.

As for `Cc1cc(NC(=O)Cc2ccccc2)n(-c2nc(C)c(C)c(=O)[nH]2)n1`, the inhibition is 24.5%.

With `c1ccc(C(Sc2nnc(COc3ccc(C4CCCCC4)cc3)n2-c2ccccc2)c2ccccc2)cc1`, the inhibition was 15.4%.

For the molecule `O=C(Nc1cccc(O)c1)c1ccc2c(c1)C(=O)N(Cc1cccnc1)C2=O`, the inhibition is -1.4%.
